Only some compounds are listed: those with a hit (about 27% of all), similar ones and a draw of the others.
sEH inh: blocks human soluble epoxide hydrolase activity. P34913. recombinant human sEH enzymatic activity assay. inhibition, % at 2 µM. 91,000 tested, 0.34% active; in the data active = inhibition above about 80%
Target sequence (P34913 whole entry, looked up): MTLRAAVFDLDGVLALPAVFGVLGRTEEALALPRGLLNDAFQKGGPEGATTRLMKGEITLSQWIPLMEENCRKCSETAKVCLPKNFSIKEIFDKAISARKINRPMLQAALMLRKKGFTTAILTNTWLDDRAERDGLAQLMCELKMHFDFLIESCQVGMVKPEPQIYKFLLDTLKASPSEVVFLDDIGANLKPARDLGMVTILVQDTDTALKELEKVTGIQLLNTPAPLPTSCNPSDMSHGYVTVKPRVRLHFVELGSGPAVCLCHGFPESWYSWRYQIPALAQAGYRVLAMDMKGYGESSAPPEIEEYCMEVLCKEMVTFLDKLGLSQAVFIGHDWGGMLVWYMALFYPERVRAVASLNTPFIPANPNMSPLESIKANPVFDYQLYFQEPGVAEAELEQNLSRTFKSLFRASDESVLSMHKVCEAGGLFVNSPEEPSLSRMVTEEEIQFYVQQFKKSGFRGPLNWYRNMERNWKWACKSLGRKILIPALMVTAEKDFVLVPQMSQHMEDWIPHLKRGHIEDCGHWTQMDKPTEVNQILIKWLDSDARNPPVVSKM
sEH activator: increases human soluble epoxide hydrolase activity. 91,000 tested, 0.04% active. P34913. activation, % at 2 µM. purified human sEH enzymatic activity, activator screen. AID 717; in the data active = activation above about 37%
CYP2C19 inh: human CYP2C19 inhibition; P33261; CYP2C19 Supersomes, luciferin-H EGE luminescence, 30 min; inhibition, % at 5 µM; 96,000 tested, 21% active; AID 778;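 active = CYP2C19 inhibition above a set limit at 5 µM in the primary screen, cut at about 50% in these data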
CYP2C9 inh: inhibitors of human CYP2C9; CYP2C9 Supersomes, luciferin-H conversion, luminescence; inhibition, % at 5 µM; 96,000 tested, 20% active; AID 777;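 active = blocking of liver enzyme CYP2C9 beyond about 50% at 5 µM, limit read from the data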
CYP2C9 activ: increases human cytochrome P450 2C9 activity. P11712. AID 1024. activation factor at 5 µM. recombinant CYP2C9, luciferin-H conversion, luminescence; hits give high values; factor 1 = untreated enzyme, 0 = blocked. 96,000 tested, 1.4% active;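 active = activation factor of 2 or more for CYP2C9 at a 5 µM dose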
CYP2C19 act: cytochrome P450 2C19 (human) activation; P33261; activation factor at 5 µM; recombinant CYP2C19, luciferin-H EGE luminescence; hits give high values; 0 = fully inhibited enzyme, 1 = untreated enzyme; 96,000 tested, under 10 active; AID 1025;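 active = activation factor of at least 2 at 5 µM in the primary screen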
A number is an active result.

Results for COC(=O)c1c(C(=O)OC)c(-c2ccc(C)cc2)n2c1CS(=O)C2 (stereo not given) ?
sEH inh: inactive; sEH activator: inactive; CYP2C19 inh: inactive; CYP2C9 inh: inactive; CYP2C9 activ: inactive; CYP2C19 act: inactive

Results for CCCCNC(=O)c1cc2c(=O)n3cccc(C)c3nc2n(Cc2ccccc2)c1=N ?
CYP2C19 inh: inactive; CYP2C9 inh: 64; CYP2C9 activ: inactive; CYP2C19 act: inactive

Results for Cc1cccc(NC(=O)CCCN2C(=O)c3ccccc3C2=O)n1 ?
sEH inh: inactive; sEH activator: inactive; CYP2C19 inh: inactive; CYP2C9 inh: inactive; CYP2C9 activ: inactive; CYP2C19 act: inactive

How did O=C(c1cc2ccccc2o1)N1CCN(S(=O)(=O)c2cccs2)CC1 do in these assays?
sEH inh: inactive; sEH activator: inactive; CYP2C19 inh: inactive; CYP2C9 inh: inactive; CYP2C9 activ: inactive; CYP2C19 act: inactive

How did Cc1sc2nc(SCC(=O)NCCO)n(C)c(=O)c2c1C do in these assays?
sEH inh: inactive; sEH activator: inactive; CYP2C19 inh: inactive; CYP2C9 inh: inactive; CYP2C9 activ: inactive; CYP2C19 act: inactive

How did COC(=O)c1cc(COC(=O)c2cccnc2SC)oc1C do in these assays?
sEH inh: inactive; sEH activator: inactive; CYP2C19 inh: inactive; CYP2C9 inh: inactive; CYP2C9 activ: inactive; CYP2C19 act: inactive

Results for CCc1nnc(NC(=O)CSc2nnc(-c3cc4ccccc4cc3O)n2CC)s1 ?
CYP2C19 inh: 52; CYP2C9 inh: 90; CYP2C9 activ: inactive; CYP2C19 act: inactive

How did O=C(COC(=O)C1CCC1)Nc1ccc(OC(F)F)cc1 do in these assays?
CYP2C19 inh: 86; CYP2C9 inh: inactive; CYP2C9 activ: inactive; CYP2C19 act: inactive

What do the screens show for `CCN1C=C(Cc2cccs2)C2=C(C1)C(c1cccs1)C(C#N)=C(N)O2` (stereo not given)?
sEH inh: inactive; sEH activator: inactive; CYP2C19 inh: inactive; CYP2C9 inh: 56.1; CYP2C9 activ: inactive; CYP2C19 act: inactive

Results for O=c1c2ccccc2nc(-c2ccco2)n1CCCn1ccnc1 ?
sEH inh: inactive; sEH activator: inactive; CYP2C19 inh: 69.4; CYP2C9 inh: 65.1; CYP2C9 activ: inactive; CYP2C19 act: inactive

Results for N#Cc1cc2c(nc1SCc1ccc(Cl)cc1)CCCC2 ?
sEH inh: inactive; sEH activator: inactive

What do the screens show for `COc1cc(OC)c(NC(=O)CCc2nc(-c3cccs3)no2)cc1Cl`?
sEH inh: inactive; sEH activator: inactive; CYP2C19 inh: 92; CYP2C9 inh: 62; CYP2C9 activ: inactive; CYP2C19 act: inactive

Results for Cc1ccnc(SCC(=O)Nc2c(C)n(C)n(-c3ccccc3)c2=O)n1 ?
sEH inh: inactive; sEH activator: inactive; CYP2C19 inh: inactive; CYP2C9 inh: inactive; CYP2C9 activ: inactive; CYP2C19 act: inactive

How did O=C(CN1CCN(S(=O)(=O)c2ccc(Br)cc2)CC1)Nc1ccc(F)cc1F do in these assays?
sEH inh: inactive; sEH activator: inactive; CYP2C19 inh: 54; CYP2C9 inh: inactive; CYP2C9 activ: inactive; CYP2C19 act: inactive

How did CCn1c(SCC(=O)NCc2ccccc2)nc2c(c1=O)SC(C)C2 (stereo not given) do in these assays?
CYP2C19 inh: inactive; CYP2C9 inh: 61; CYP2C9 activ: inactive; CYP2C19 act: inactive

How did CCOC(=O)C1=NN(C(=O)Nc2ccc(OC)cc2)C2C(=O)N(c3cccc(C(F)(F)F)c3)C(=O)C12 (stereo not given) do in these assays?
sEH inh: inactive; sEH activator: inactive; CYP2C19 inh: inactive; CYP2C9 inh: inactive; CYP2C9 activ: inactive; CYP2C19 act: inactive

What do the screens show for `O=C(Cn1nnc(-c2cccc(C(F)(F)F)c2)n1)N1CCCCCC1`?
sEH inh: inactive; sEH activator: inactive; CYP2C19 inh: 57; CYP2C9 inh: inactive; CYP2C9 activ: 4.2; CYP2C19 act: inactive

How did O=C(NC1CCCc2ccccc21)C1CCN(C(=O)c2sccc2-n2cccc2)CC1 (stereo not given) do in these assays?
CYP2C19 inh: inactive; CYP2C9 inh: inactive; CYP2C9 activ: inactive; CYP2C19 act: inactive

Source: PubChem BioAssay (several laboratories)
